Experimental data taken from PubChem BioAssay (NCATS).
Several values for one entry are separate records, joined by “and”; a condition that tells them apart may be missing. Equal entries are not always repeated. Results filed as inconclusive are left out. Activity calls are given as the source filed them. Unless noted, the call rests on the fitted dose curve; in most records, active means well fitted curve in either direction with a large enough effect (not every such curve was filed as active); inconclusive means small, poorly fitted or top-dose-only effect, or another doubt; inactive means flat fitted curve, though single readings scatter.

Columns and labels:
[1] = target: Lysosomal acid glucosylceramidase (Homo sapiens) (UniProt P04062); assay: Glucocerebrosidase-p2 (AID 348; in the data active means potency below about 10 µM; further: potency means the concentration at half of the fitted maximal effect); settings: purified GBA, blue fluorogenic substrate, 40 min
Sequence of Lysosomal acid glucosylceramidase (Homo sapiens) (P04062 whole entry, looked up): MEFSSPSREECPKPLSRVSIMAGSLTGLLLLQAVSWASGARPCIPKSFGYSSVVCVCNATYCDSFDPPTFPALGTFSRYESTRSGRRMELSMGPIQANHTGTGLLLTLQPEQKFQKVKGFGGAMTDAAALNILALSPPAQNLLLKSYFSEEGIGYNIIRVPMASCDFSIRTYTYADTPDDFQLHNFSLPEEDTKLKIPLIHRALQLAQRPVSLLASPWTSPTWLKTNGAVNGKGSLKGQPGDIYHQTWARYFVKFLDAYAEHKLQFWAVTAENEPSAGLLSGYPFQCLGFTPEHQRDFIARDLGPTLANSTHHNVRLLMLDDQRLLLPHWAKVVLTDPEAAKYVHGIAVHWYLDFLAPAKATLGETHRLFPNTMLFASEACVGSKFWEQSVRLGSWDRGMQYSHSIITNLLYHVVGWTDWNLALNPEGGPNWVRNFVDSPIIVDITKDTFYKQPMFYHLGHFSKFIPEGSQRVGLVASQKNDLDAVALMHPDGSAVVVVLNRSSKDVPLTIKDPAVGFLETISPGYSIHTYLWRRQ
Outline: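 Normal human glucocerebrosidase (0.2 nM) with blue fluorogenic substrate (80 uM final) in citrate/phosphate pH 5.9 with 10mM sodium taurocholate, 0.01% tween-20; 40 min RT, NaOH/glycine stop; fluorescence Ex 365/Em 440; AC50 from a titration from 0.6 nM upwards.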

[2] = AP1 Signaling Pathway (AID 357); further: on the % scale 0 is the no-effect control and ±100 the full control effect
Outline: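 AP-1-bla ME-180 cells with beta-lactamase reporter under AP-1 response element, stimulated with EC50 EGF; compounds titrated, 5 hours at 37 degrees Celsius. CCF4 read at 460/530 nm ratio; positive and negative modulators judged by AC50.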

[3] = target: Cytochrome P450 1A2 (Homo sapiens) (UniProt P05177); assay: p450-cyp1a2 (AID 410; calls by dose curve; further: potency means the concentration at half of the fitted maximal effect;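 on activity change, negative = inhibition: -100% = full effect of reference inhibitor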)
Sequence of Cytochrome P450 1A2 (Homo sapiens) (P05177 whole entry, looked up): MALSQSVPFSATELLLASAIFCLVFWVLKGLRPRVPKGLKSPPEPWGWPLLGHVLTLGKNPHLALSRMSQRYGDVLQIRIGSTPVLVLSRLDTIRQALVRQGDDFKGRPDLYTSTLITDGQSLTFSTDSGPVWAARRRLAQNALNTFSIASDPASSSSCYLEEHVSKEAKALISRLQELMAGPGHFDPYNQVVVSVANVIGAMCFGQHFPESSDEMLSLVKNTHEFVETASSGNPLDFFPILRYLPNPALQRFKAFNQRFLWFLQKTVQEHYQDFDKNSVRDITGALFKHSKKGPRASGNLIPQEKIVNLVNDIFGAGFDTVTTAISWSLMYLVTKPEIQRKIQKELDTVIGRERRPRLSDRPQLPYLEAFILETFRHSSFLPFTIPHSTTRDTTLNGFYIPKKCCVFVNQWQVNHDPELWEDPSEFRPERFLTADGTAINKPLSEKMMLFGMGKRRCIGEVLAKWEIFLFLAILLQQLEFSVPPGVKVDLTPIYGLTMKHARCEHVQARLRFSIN
Outline: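 O-Demethylation of luciferin 6' methyl ether by human CYP1A2 is monitored as luciferase luminescence. Substrate sits at Km (100uM); enzyme is 20nM. Values are scaled to 57 uM furafylline as maximal inhibition.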

[4] = NFAT Signaling Pathway (AID 444); settings: Jurkat NFAT-bla M1, carbachol, beta-lactamase ratio, 5 h; at 38 µM (top of the series) unless noted;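 further: carbachol stimulus at about its EC50 of 1 µM final; on the % scale 0 is the no-effect control and ±100 the full control effect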
Outline: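 Jurkat cells carrying an NFAT-driven β-lactamase reporter and co-transfected muscarinic M1 receptor were treated with compound plus carbachol (1 uM final, an EC50 level) for 5 h at 37 °C. CCF4 loading followed for 1 h at RT; 460/530 nm ratio gave %activity.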

[5] = Stat Signaling Pathway (AID 446); settings: ME-180 (cervical carcinoma) SIE beta-lactamase reporter, IL-6 stimulated, 5 h;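 further: ME-180 cervical cancer cells given 40 pM IL-6 alongside compound; SIE-controlled beta-lactamase reporter measured as 460/530 nm FRET emission ratio; on the % scale 0 is the no-effect control and ±100 the full control effect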
Outline: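 Overnight-plated ME-180 cells bearing a STAT Inducible Element beta-lactamase reporter; 5 h co-exposure to compound and 40 pM IL-6; values normalized to 300 pM IL-6 and 125 nM JAK inhibitor controls.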

[6] = target: Glucocorticoid receptor (Homo sapiens) (UniProt P04150); assay: GR-GFP Redistribution (AID 450;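 active means compounds whose dose series gives a full or clear partial fitted curve of increased nuclear translocation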; further: potency means the concentration at half of the fitted maximal effect); settings: U2OS GR-GFP nuclear translocation, laser cytometry, 2 h
Sequence of Glucocorticoid receptor (Homo sapiens) (P04150 whole entry, looked up, the tested form may be a part): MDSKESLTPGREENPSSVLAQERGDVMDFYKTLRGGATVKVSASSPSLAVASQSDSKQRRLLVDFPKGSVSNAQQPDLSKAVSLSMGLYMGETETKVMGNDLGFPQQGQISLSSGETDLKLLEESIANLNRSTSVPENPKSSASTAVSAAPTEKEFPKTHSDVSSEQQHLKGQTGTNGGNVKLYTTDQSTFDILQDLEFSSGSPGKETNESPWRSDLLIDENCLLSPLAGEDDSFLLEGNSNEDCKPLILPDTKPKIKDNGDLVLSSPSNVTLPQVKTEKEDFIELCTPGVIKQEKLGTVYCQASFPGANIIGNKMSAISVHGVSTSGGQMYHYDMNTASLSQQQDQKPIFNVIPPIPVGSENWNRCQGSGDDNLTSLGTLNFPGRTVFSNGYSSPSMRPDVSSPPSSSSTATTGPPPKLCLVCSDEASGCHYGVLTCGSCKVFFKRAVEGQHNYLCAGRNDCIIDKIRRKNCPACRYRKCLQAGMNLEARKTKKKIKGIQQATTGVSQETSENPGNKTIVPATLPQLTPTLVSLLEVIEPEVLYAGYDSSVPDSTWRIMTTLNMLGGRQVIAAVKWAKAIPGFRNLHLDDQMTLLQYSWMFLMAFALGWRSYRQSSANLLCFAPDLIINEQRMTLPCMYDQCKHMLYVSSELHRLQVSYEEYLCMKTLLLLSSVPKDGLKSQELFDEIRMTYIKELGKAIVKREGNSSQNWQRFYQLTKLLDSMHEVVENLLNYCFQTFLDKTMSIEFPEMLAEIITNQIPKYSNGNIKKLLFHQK

[7] = target: Glucocorticoid receptor (Homo sapiens) (UniProt P04150); assay: GR-EFC Redistribution (AID 451; calls by dose curve; further: potency means the concentration at half of the fitted maximal effect); settings: CHO-K1 GR-EFC translocation, beta-gal luminescence, 2 h
Outline: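 CHO-K1 cells stably expressing nuclear-localized β-gal enzyme acceptor and GR fused C-terminally to the enzyme donor fragment; ligand-driven nuclear translocation restores β-gal by complementation. Compounds titrated up to 46 uM final, 2 h at 37 °C; luminescence read.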

[8] = target: Mitogen-activated protein kinase 10 (Mus musculus) (UniProt Q61831); assay: JNK3 AlphaScreen Assay (AID 530);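 further: kinase came from lysate of stimulated human HepG2 cells; signal reports phosphorylation of biotinylated GST-cJun 1-79 at Ser73 with 10 µM ATP; on the % scale 0 is the no-effect control and ±100 the full control effect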
Outline: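 Phosphorylation of biotinylated GST-cJun(1-79) at Ser73 is measured by AlphaScreen proximity luminescence. Enzyme is JNK3 in HepG2 lysates activated with interleukin-1beta and tumor necrosis factor alpha; ATP is 10 uM final.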

[9] = Cell Viability - BJ (AID 421; calls by dose curve;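 further: potency means the concentration at half of the fitted maximal effect; cells exposed to compound for 40 hours at 37 °C before readout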); settings: BJ fibroblast viability, qHTS
Outline: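 Quantitative HTS: ATP depletion in BJ cells after 40 hr compound exposure in complete culture medium, detected with CellTiter-Glo; AC50 from standard Hill fits.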

[10] = Cell Viability - Jurkat (AID 426;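 active means dose-dependent loss of cell ATP signal giving a full or clear fitted curve, ranked by lower potency value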;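 further: potency means the concentration at half of the fitted maximal effect; cells exposed to compound for 40 hours at 37 °C before ATP read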); settings: qHTS
Outline: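 Cells of the human T-cell leukemia line Jurkat (E6-1) are seeded at 5000 per well, treated with compound across a concentration range for 40 hours at 37 °C, then lysed with CellTiter-Glo; luminescence reports ATP.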

[11] = Cell Viability - Hek293 (AID 427;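 active means compounds whose dose-response curve shows a full or clear partial loss of cell viability, called from curve shape rather than a numeric limit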;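 further: potency means the concentration at half of the fitted maximal effect; cells exposed to compound for 40 hours at 37 °C before reading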); settings: qHTS
Outline: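 AC50 values derive from Hill-modelled concentration-response of ATP-based luminescence, normalized between DMSO-only and 100 uM tamoxifen controls. Cells were exposed in complete culture medium for 40 hr at 37 °C before detection.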

[12] = Cell Viability - HepG2 (AID 433; calls by dose curve;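 further: potency means the concentration at half of the fitted maximal effect; potency for ATP loss meaning cytotoxicity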); settings: qHTS
Outline: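 ATP luminescence (CellTiter-Glo) after 40 h compound exposure, 37 °C, HepG2, 1500 cells/well, complete medium. Normalized: DMSO = basal, 100 uM tamoxifen = 100% inhibition. AC50 via standard Hill equation.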

[13] = Cell Viability - MRC5 (AID 434; calls by dose curve;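 further: potency means the concentration at half of the fitted maximal effect; potency reflects cytotoxicity seen as loss of intracellular ATP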); settings: MRC5 lung fibroblast viability, qHTS
Outline: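 Decrease in intracellular ATP, quantified by luciferase light output, reflects compound toxicity toward MRC5 cells exposed for 40 hr in complete culture medium. Concentration-response curves, scaled between DMSO and 100 uM tamoxifen, gave AC50 values.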

[14] = Cell Viability - SK-N-SH (AID 435; calls by dose curve; further: potency means the concentration at half of the fitted maximal effect); settings: SK-N-SH neuroblastoma cell viability qHTS
Outline: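 CellTiter-Glo ATP luminescence, 20 min RT read; cells pre-plated 5 hr, compound 40 hr at 37 °C, 1500 cells/well, complete medium. Normalized DMSO = 0, 100 uM tamoxifen = 100% inhibition; Hill-fit AC50.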

[15] = Cell Viability - N2a (AID 540; active means well fitted cell-killing curve with a large enough effect;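 further: plate controls were DMSO alone for no effect and tamoxifen control for full effect; nearly all actives have a fitted effect of over 45% in size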); settings: N2a mouse neuroblastoma cell viability; activity change, negative = cytotoxicity: at 92.2 µM (top of the series)
Outline: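 Cytotoxicity was scored as loss of cellular ATP in N2a cells, a mouse neuroblastoma line. Compounds are applied in a qHTS concentration series for 40 hr at 37 °C.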

[16] = Cell Viability - NIH 3T3 (AID 541; active means well fitted cell-killing curve with a large enough effect;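 further: plate controls were DMSO alone for no effect and tamoxifen positive control for full effect; nearly all actives have a fitted effect of over 25% in size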); settings: NIH 3T3 cell viability, qHTS; activity change, negative = cytotoxicity: at 92.2 µM (top of the series)
Outline: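 Cells seeded at 1000/well, rested 5 hr at 37 °C, then dosed and incubated 40 hr at 37 °C. CellTiter-Glo added, 20 min room temperature, luminescence read. AC50 by Hill fit.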

[17] = Cell Viability - H-4-II-E (AID 543; active means well fitted cell-killing curve with a large enough effect; further: on the % scale 0 is the no-effect control and ±100 the full control effect; nearly all actives have a fitted effect of over 35% in size)
Outline: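 Cells seeded at 1500 per well and rested 5 hr; compounds added; 40 hr incubation at 37 °C; CellTiter-Glo added, 20 min at room temperature; luminescence read. Hill-equation fits gave AC50.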

[18] = Cell Viability - SH-SY5Y (AID 544; active means well fitted cell-killing curve with a large enough effect;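 further: 0% = DMSO alone and -100% = 100 µM tamoxifen; nearly all actives have a fitted effect of over 55% in size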)
Outline: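 Cells were plated at 1500 per well and allowed 5 hr at 37 °C. Compounds were added across a concentration range and incubated 40 hr at 37 °C. CellTiter-Glo was added for 20 min at room temperature before luminescence reading.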

[19] = Cell Viability - Renal Proximal Tubule (AID 545; active means well fitted cell-killing curve with a large enough effect;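 further: 0% = DMSO only and -100% = 100 µM tamoxifen; nearly all actives have a fitted effect of over 40% in size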); settings: renal proximal tubule cells viability; activity change, negative = cytotoxicity: at 91.7 µM (top of the series)
Outline: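 Rat kidney proximal tubule cells, freshly isolated; 1000 cells/well, 5 hr settle, compound 40 hr 37 °C. CellTiter-Glo 20 min RT, luminescence read. AC50 by standard Hill fit.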

[20] = Cell Viability - Mesenchymal (AID 546; active means well fitted cell-killing curve with a large enough effect;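 further: cells exposed to compound for 40 hours before reading; 0% = DMSO only and -100% = 100 µM tamoxifen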)
Outline: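 In this qHTS cytotoxicity format, glomerulus-derived human mesenchymal kidney cells received compound for 40 hr, then luciferase-based ATP quantitation. Concentration-response data were fitted with the Hill equation.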

[21] = at 38 µM (top of the series) unless noted

c1cc2c(c(NC3=NCCN3)c1)CCCC2
inactive: Potency [1] > 11.4 µM | activity change, negative = inhibition [2] 7.07% [at 7.69 µM] | activity change, negative = inhibition [3] -17.1% [at 11.4 µM] | activity change, negative = inhibition [4] -5.58% [at 7.69 µM] | activity, negative = inhibition [5, 21] 4.34% [at 7.69 µM] | Potency [6] > 46 µM | Potency [7] > 9.22 µM | activity change, negative = inhibition [8] 3.19% [at 11.4 µM]

NNC(N)=O
inactive: outcome [2] | Potency [9] > 92 µM | Potency [10] > 92 µM | Potency [11] > 92 µM | Potency [12] > 92 µM | Potency [13] > 92 µM | Potency [14] > 92 µM | activity, negative = inhibition [5, 21] 1.85% | Potency [6] > 46 µM | Potency [7] > 46 µM | outcome [8] | Potency [15] | Potency [16] | Potency [17] | Potency [18] | Potency [19] | Potency [20]

CP(=O)(O)C1=CCNCC1
inactive: outcome [2] | activity change, negative = inhibition [4] -1.42% | activity, negative = inhibition [5, 21] -9.22% | Potency [6] > 46 µM | Potency [7] > 46 µM | outcome [8]

O=[N+]([O-])c1cc(O)c(O)c([N+](=O)[O-])c1
inactive: outcome [2] | activity change, negative = inhibition [4] 3.02% | activity, negative = inhibition [5, 21] 48.1% | Potency [6] > 46 µM | Potency [7] > 46 µM | outcome [8]

NNC(=O)c1ccc(O)cc1
inactive: outcome [2] | Potency [3] | activity change, negative = inhibition [4] -6.3% | activity, negative = inhibition [5, 21] 13.1% | Potency [6] > 46 µM | Potency [7] > 46 µM

CN1CCc2cc(O)cc3c2[C@H]1Cc1ccc(O)c(O)c1-3
inactive: outcome [2] | activity change, negative = inhibition [4] -24.8% | activity, negative = inhibition [5, 21] -18.2% | Potency [6] > 46 µM | Potency [7] > 46 µM

CC(C)NP(=O)(NC(C)C)OP(=O)(NC(C)C)NC(C)C
inactive: outcome [2] | activity change, negative = inhibition [4] -0.786% | activity, negative = inhibition [5, 21] -17.3% | Potency [6] > 46 µM | Potency [7] > 46 µM | outcome [8]

COc1ccc2[nH]c3c(c2c1)CCNC3
inactive: outcome [2] | activity change, negative = inhibition [4] 4.34% | activity, negative = inhibition [5, 21] 9.97% | Potency [6] > 46 µM | Potency [7] > 46 µM | outcome [8]

N#CCCN
inactive: outcome [2] | activity change, negative = inhibition [4] 7.43% | activity, negative = inhibition [5, 21] 20.4% | Potency [6] > 46 µM | Potency [7] > 46 µM | outcome [8]

O=P(O)(O)C(Cl)(Cl)P(=O)(O)O
inactive: outcome [2] | Potency [3] | activity change, negative = inhibition [4] 10.1% | outcome [8]

CCCN1CCc2cc(O)cc3c2[C@H]1Cc1ccc(O)c(O)c1-3
active: Potency [3] 12.6 µM
inactive: outcome [2] | activity, negative = inhibition [5, 21] 39.4% | Potency [6] > 46 µM | Potency [7] > 46 µM | outcome [8]

C[N+]1(C)CCN(c2ccccc2)CC1
inactive: outcome [2] | Potency [3] | activity, negative = inhibition ([5]; at 17.2 µM (top of the series)) -10% | activity, negative = inhibition ([5]; at 38 µM (top of the series)) -4.82% | Potency [6] > 46 µM and > 20.6 µM | Potency [7] > 46 µM | outcome [8]

CCCN(CCC)CCc1c[nH]c2ccc(C(N)=O)cc12
inactive: outcome [2] | activity change, negative = inhibition [4] -26.6% | activity, negative = inhibition [5, 21] 22.9% | Potency [6] > 46 µM | Potency [7] > 46 µM | outcome [8]

CN1[C@@H]2CC[C@H]1CC(OC(=O)C1C=Nc3ccccc31)C2 (some centres undefined)
inactive: outcome [2] | activity, negative = inhibition [5, 21] 3.6% [at 17.2 µM]

Nc1ccc(CCN2CCN(c3cccc(C(F)(F)F)c3)CC2)cc1
inactive: outcome [2] | activity, negative = inhibition [5, 21] -17.7% | Potency [6] > 46 µM | Potency [7] > 46 µM | outcome [8]

CCCN(CCC)C1Cc2cc(OC)c(OC)cc2C1
inactive: outcome [2] | activity, negative = inhibition [5, 21] 21.3% | Potency [6] > 46 µM | Potency [7] > 46 µM | outcome [8]

C[N+](C)(C)CC#CCOC(=O)Nc1cccc(Cl)c1
inactive: outcome [2] | activity change, negative = inhibition [4] 11.3% | activity, negative = inhibition [5, 21] -8.8% | Potency [6] > 46 µM | Potency [7] > 46 µM | outcome [8]

COc1ccc(OC)c(C(O)C(C)N)c1 (centres undefined)
inactive: outcome [2] | activity, negative = inhibition [5, 21] 2.12% [at 17.2 µM] | Potency [6] > 20.6 µM

NC(=O)COc1c(F)cc(SCCNS(=O)(=O)c2ccccc2)cc1F
inactive: outcome [2] | activity change, negative = inhibition [4] 20.9% | Potency [6] > 46 µM | Potency [7] > 46 µM | outcome [8]

C[C@@H](Cc1ccccc1)NCCC(c1ccccc1)c1ccccc1
inactive: outcome [2] | activity, negative = inhibition [5, 21] -3.28% [at 17.2 µM] | outcome [8]

CN(N=O)c1cc(O)ccc1O
inactive: outcome [2] | activity change, negative = inhibition [4] 0.498% | Potency [6] > 46 µM | Potency [7] > 46 µM

CCC1(C)CC(=O)NC(=O)C1
inactive: outcome [2] | activity change, negative = inhibition [4] -6.48% [at 17.2 µM] | activity, negative = inhibition [5, 21] -0.442% [at 17.2 µM] | Potency [6] > 20.6 µM | Potency [7] > 20.6 µM | outcome [8]

Cc1sc2ccccc2c1CC1=NCCN1
inactive: outcome [2] | activity change, negative = inhibition [4] -16.3% | Potency [6] > 46 µM | Potency [7] > 46 µM | outcome [8]

C[C@@H]1O[C@H](C[N+](C)(C)C)CS1
inactive: outcome [2] | activity, negative = inhibition [5, 21] 19.2% | Potency [6] > 46 µM | Potency [7] > 46 µM | outcome [8]

NC(=O)c1cc(N2CC2)c([N+](=O)[O-])cc1[N+](=O)[O-]
inactive: outcome [2] | activity change, negative = inhibition [4] 1.65% | activity, negative = inhibition [5, 21] 19.5% | Potency [6] > 46 µM | Potency [7] > 46 µM | outcome [8]
